# Results published in PubChem BioAssay AID1626 (SRMLSC, 2009).
# Hit rate of the full screen: of about 220,000 compounds, about 2,000 (0.91%) were called active. Not shown: some 2% with an inconclusive outcome. Cut-off read from the data, not from the text of the source: inconclusive = inhibition above about 80% without an active follow-up result; inactive = below that; test concentration not stated here. Not all results are given here. Potency and affinity values are given separately.
# Experiment: M. tuberculosis H37Rv growth inhibitors, H37Rv strain (AID 1626);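 note: bacteria incubated seven days before Alamar blue readout; 0% = bacteria only wells and 100% = bacteria with antibiotic wells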
# Details: stronger effect = higher value, concentration not given here
row,Compound,inhibition
1,COc1ccc(NS(=O)(=O)c2ccc(O)c(C(=O)OCC(=O)NC(C)C3CC4CCC3C4)c2)cc1 (stereo not drawn),-0.76% (inactive)
2,COC(=O)[C@@H](NC(=O)Nc1ccc(OC)cc1)C(C)C,2.16% (inactive)
3,CCc1ccc(NC(=O)c2ccccc2Br)cc1,6.96% (inactive)
4,CC(SC1CCCC1)C(=O)NC(C)(C#N)C(C)C (stereo not drawn),-2.88% (inactive)
5,CC(C)(C)NC(=O)C1CCC(CNc2c(N3CCCCC3)c(=O)c2=O)CC1 (stereo not drawn),-2.67% (inactive)
6,COc1ccc(NC(=O)CN2CCN(C3c4ccccc4-c4ccccc43)CC2)c(OC)c1,28.6% (inactive)
7,CCOc1ccc(NC(=O)CN2CCN(CC(=O)Nc3ccc(F)c(F)c3)CC2)cc1,10.7% (inactive)
8,COc1ccc(NC(=O)CN2CCN(C3c4ccccc4-c4ccccc43)CC2)cc1,18.1% (inactive)
9,CCOc1ccc(NC(=O)CN2CCN(CC(=O)Nc3ccc(F)cc3)CC2)cc1,9.61% (inactive)
10,COc1ccc(C(=O)N[C@H](C(=O)OCc2cc(=O)oc3cc(C)ccc23)C(C)C)cc1,9.93% (inactive)
11,Cc1cccc(C)c1OCCCCn1cnc2ccccc2c1=O,-6.94% (inactive)
12,CCOC(=O)N1CCN(C(=O)CCCn2c(=O)[nH]c3ccccc3c2=O)CC1,1.26% (inactive)
13,COC(=O)C1=C(C)NC(C)=C(C(=O)OC)C1C1CC=CCC1 (stereo not drawn),5.42% (inactive)
14,Cc1cccn2cc(-c3cccc(NC(=O)c4cccs4)c3)nc12,2.98% (inactive)
15,COc1ccc(-c2cc(C(=O)OC3CCOC3=O)c3ccccc3n2)cc1OC (stereo not drawn),-3.98% (inactive)
16,CCOC(=O)N1CCN(C(=O)CSc2ccc(-c3ccccc3OC)nn2)CC1,3.28% (inactive)
17,COC(=O)c1ccc(Cl)c(S(=O)(=O)N2CCCC2)c1,4.58% (inactive)
18,C=C(C)C1Cc2c(C)nn(-c3ccccc3)c2C1 (stereo not drawn),3.68% (inactive)
19,C=C(C)C1Cc2c(C)nn(-c3cccc4ccccc34)c2C1 (stereo not drawn),13.7% (inactive)
20,COc1ccccc1CCc1nnc(CCC(=O)NC(C)Cc2cccnc2)o1 (stereo not drawn),4.51% (inactive)
21,COc1ccccc1Nc1nnc(SCC(=O)N2CCCC2)s1,-3.72% (inactive)
22,O=C(CCC1CCCCC1)NNC(=O)NC12CC3CC(CC(C3)C1)C2,-2.75% (inactive)
23,OC(CNCc1ccco1)Cn1c2ccccc2c2ccccc21 (stereo not drawn),0.42% (inactive)
24,OC(CNCC1CCCO1)Cn1c2ccc(Br)cc2c2cc(Br)ccc21 (stereo not drawn),43.1% (inactive)

row,Compound,inhibition
1,O=C(CCc1nnc(Cc2c[nH]c3ccccc23)o1)NC1CCCC1,-6.46% (inactive)
2,CN(C)S(=O)(=O)c1ccc(NC(=O)CSc2nnnn2C)cc1,2.23% (inactive)
3,Cc1ccc(S(=O)(=O)NC(=O)Nc2cc(C(C)(C)C)on2)cc1,-7.06% (inactive)
4,Cc1ccc2cc(CCNC(=O)c3cccc([N+](=O)[O-])c3)c(=O)[nH]c2c1,2% (inactive)
5,O=C(COc1ccc(Cl)cc1Cl)Nc1nnc(C2=COCCO2)o1,1.29% (inactive)
6,COc1ccc(C)c2sc(NC(=O)C3=COCCO3)nc12,5.95% (inactive)
7,Cc1ccnc2nc(C(=O)Nc3nnc(-c4ccc(Cl)cc4)o3)nn12,-1.12% (inactive)
8,COc1ccc(-c2csc(NC(=O)COC(=O)C3=COCCO3)n2)cc1,4.53% (inactive)
9,COc1ccc(CCNC(=O)C2=COCCO2)cc1,0.72% (inactive)
10,CCc1nnc(NC(=O)c2ccc3ncsc3c2)s1,-18.6% (inactive)
11,COc1ccc(OC)c2sc(NC(=O)C3=COCCO3)nc12,6.97% (inactive)
12,COc1ccc2nc(NC(=O)c3ccc4ncsc4c3)sc2c1,8.2% (inactive)
13,COc1ccc(CC2(CO)CCN(Cc3cnn(-c4ccc(F)cc4)c3)CC2)cc1,-9.12% (inactive)
14,NC(=O)c1ccccc1NS(=O)(=O)c1ccc2c(c1)OCCO2,-3.34% (inactive)
15,CN1CCN(c2ccc(Cl)cc2NC(=O)c2ccc(S(=O)(=O)N(C)C)cc2)CC1,-2.17% (inactive)
16,COc1ccc(C(=O)NC(=S)Nc2cccc(NC(=O)c3ccco3)c2)cc1[N+](=O)[O-],6.53% (inactive)
17,CCCN1C(=O)c2ccccc2NC1c1ccc(OC)c(CSc2ccccn2)c1 (stereo not drawn),-2.45% (inactive)
18,CCN(CC)S(=O)(=O)c1ccc(/C=C/C(=O)Nc2c(C)n(C)n(-c3ccccc3)c2=O)cc1,-0.04% (inactive)
19,Cn1c(=O)c([N+](=O)[O-])c(NCCCn2ccnc2)c2ccccc21,-3.33% (inactive)
20,Cc1ccccc1-n1nnnc1SC(C)C(=O)NC1CCCc2ccccc21 (stereo not drawn),10.2% (inactive)
21,Cc1ccc(C(=O)CSc2nnc(CNc3ccc(C)cc3C)o2)cc1,-7.6% (inactive)
22,Cc1ccc(NCc2nnc(SCC(N)=O)o2)c(C)c1,-3.32% (inactive)
23,O=C(CSc1nnc(CNc2ccc(F)cc2)o1)OC1CCCCC1,25.5% (inactive)
24,Cn1c(CNc2cccc(Cl)c2)nnc1SCC(=O)OC1CCCCC1,62.1% (inactive)

row,Compound,inhibition
1,COC(=O)Nc1ccc(S(=O)(=O)N2CCCCC2C(=O)NCc2ccco2)cc1 (stereo not drawn),-7.03% (inactive)
2,O=C(COC(=O)CNS(=O)(=O)/C=C/c1ccccc1)NC1CCS(=O)(=O)C1 (stereo not drawn),-7.59% (inactive)
3,O=C(COc1ccc(Br)cc1Br)NC(=O)NC1CCCC1,3.86% (inactive)
4,Cc1ccc(CNc2ccc(N3CCOCC3)c(C(=O)O)c2)s1,-3.09% (inactive)
5,O=C1c2cccc3cccc(c23)C(=O)N1CC1CCN(CC(O)COCc2ccc3c(c2)OCO3)CC1 (stereo not drawn),76.5% (inactive)
6,COc1cccc(OCC(O)CN2CCC(CN3C(=O)c4cccc5cccc(c45)C3=O)CC2)c1 (stereo not drawn),-4.13% (inactive)
7,CCN(CC)C(=O)c1cc([N+](=O)[O-])cc2c1-c1ccc([N+](=O)[O-])cc1C2=C(C#N)C#N,23% (inactive)
8,CCCCN(CCCC)C(=O)c1cc(Cl)ccc1[N+](=O)[O-],11% (inactive)
9,C=CCNC(=O)C1CC(=O)N(c2ccc(OCC(=O)Nc3ccc(Cl)c(C(F)(F)F)c3)cc2)C1 (stereo not drawn),-8.95% (inactive)
10,Cc1cc(C)c(-c2cc(NC(=O)COC(=O)c3ccc(CO)cc3)n(-c3ccccc3)n2)cc1C,4.29% (inactive)
11,COc1ccc(CNC(=O)COC(=O)CCc2c[nH]c3ccccc23)cc1,4.73% (inactive)
12,CC(=O)N1CCN(C(=O)CCc2c[nH]c3ccccc23)CC1,3.68% (inactive)
13,COC(=O)C1CCN(C(=O)COC(=O)Cc2c[nH]c3ccccc23)CC1,2.16% (inactive)
14,COc1ccc(N2CCN(C(=O)CCc3c[nH]c4ccccc34)CC2)cc1,-4.15% (inactive)
15,COc1ccc(C)cc1NC(=O)CSc1nnc(-c2ccco2)n1Cc1ccco1,-0.88% (inactive)
16,CC(=O)Nc1sc(N/N=C\c2cccc(Cl)c2)nc1-c1cccs1,54.5% (inactive)
17,CCS(=O)(=O)N1CCCC(C(=O)NCCN(C)Cc2ccccc2)C1 (stereo not drawn),-6.72% (inactive)
18,Cc1ccc(C(=O)CSc2ncnc3ccccc23)o1,10.6% (inactive)
19,COc1ccc(CCN(Cc2cccs2)S(=O)(=O)c2ccc(C(=O)O)cc2)cc1OC,-3.72% (inactive)
20,CSc1nnc(-c2cnccn2)n1Cc1ccccc1,-1.1% (inactive)
21,CCOc1ccc(OCCCC(=O)NC2=NCCS2)cc1,-1.83% (inactive)
22,CC(C)(C)c1ccc(OCCC(=O)NC2=NCCS2)cc1,-11.7% (inactive)
23,COc1cccc(CNC23CC4CC(CC(C4)C2)C3)c1OCc1ccccc1,13.5% (inactive)
24,c1ccc(COc2ccccc2CNC23CC4CC(CC(C4)C2)C3)cc1,17% (inactive)

row,Compound,inhibition
1,CS(=O)(=O)N1CCN(C2Cc3ccccc3C2)CC1,-13.7% (inactive)
2,O=[N+]([O-])c1ccc(O)c(C=Nc2ccc3c(c2)OCO3)c1,8.62% (inactive)
3,O=[N+]([O-])c1ccc(O)c(C=Nc2ccc3c(c2)OCCO3)c1,77.5% (inactive)
4,CCN1CCN(c2nc(N)c([N+](=O)[O-])c(Nc3ccc(C)c(C)c3)n2)CC1,51.5% (inactive)
5,Cc1cccc(Nc2nc(N3CCN(C)CC3)nc(N)c2[N+](=O)[O-])c1,16.3% (inactive)
6,N#Cc1ccccc1Cn1c(=O)n(Cc2ccc(C(=O)NCc3ccco3)cc2)c(=O)c2sccc21,-3.31% (inactive)
7,CN1C(=O)C(O)(CC(=O)c2ccncc2)c2ccccc21 (stereo not drawn),3.47% (inactive)
8,C/C(CC1(O)C(=O)N(C)c2ccccc21)=N\O (stereo not drawn),-3.6% (inactive)
9,COc1cc(OC)c(N(C)C(=O)CCNC(=O)Cn2cnc3ccccc3c2=O)cc1Cl,-0.76% (inactive)
10,NC(=NC(=O)c1ccc(Cl)cc1)N1N=CCC1c1ccccc1 (stereo not drawn),11.8% (inactive)
11,COc1ccc(C2c3ccc(O)cc3Oc3ncn(CCN4CCOCC4)c(=N)c32)cc1 (stereo not drawn),-0.84% (inactive)
12,Cc1ccc(-c2nn(-c3ccccc3)cc2NC(=O)c2ccccc2)cc1,-0.55% (inactive)
13,O=C(CCl)Nc1cn(-c2ccccc2)nc1-c1ccc(F)cc1,61.8% (inactive)
14,O=C(Nc1cn(-c2ccccc2)nc1-c1ccc(Cl)cc1)c1ccccc1,9.57% (inactive)
15,CC(=O)Nc1cn(-c2ccccc2)nc1-c1ccccc1,-0.45% (inactive)
16,CNC(=S)N1CCc2ccccc2C1,3.08% (inactive)
17,COc1ccc(NC(=O)C(NC(=O)CNC(C)=O)c2ccc(C)cc2)cc1 (stereo not drawn),-6.91% (inactive)
18,O=C(CCN1C(=O)c2ccccc2C1=O)NC(=S)Nc1ccccc1Cl,9.27% (inactive)
19,Oc1[nH]c2ccccc2c1C=Nc1ccc2c(c1)OCCO2,6.37% (inactive)
20,O=C(NCCCn1ccnc1)c1nn2c(C(F)(F)F)cc(-c3ccccc3)nc2c1Cl,-4.76% (inactive)
21,O=C(NCCCn1ccnc1)c1cc2nc(-c3ccc(Br)cc3)cc(C(F)(F)F)n2n1,6.06% (inactive)
